Sampled rows, rich in hits. Any-hit rate of the full collection: about 21%.
HCV inh: inhibitors of hepatitis C virus infection; Potency, µM (highest dose often 41.8 µM), for the others: at the highest dose activity change, negative = inhibition, actives largely listed as inhibitors; Huh7.5.1 HCVcc-Cre infection, luciferase reporter, 44 h; 3.4% of 340,000 active; also: potency is read from the fitted curve at half-maximal effect; % is scaled to controls: 0 for no effect and ±100 for the full control effect
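Cells (1,000/well) were plated 4 h before compound, then infected with HCVcc-Cre virus (~0.5 moi). After 44 h further culture, infection was read as luciferase luminescence following a 15 min substrate incubation at room temperature.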
Shiga inhibitor: Shiga toxin inhibition. Vero cells, Shiga toxin protein synthesis inhibition reporter. inhibition, % at 38.7 µM. 9.2% of 290,000 active; in the data active = inhibition mostly above about 28%, no sharp cut-off; inactive = mostly below about 43%; also: 0% is about no effect
Pf growth 48h: P. falciparum growth inhibition at 48 hours (one generation); P. falciparum luciferase growth in erythrocytes, 48 h; Potency, µM (doses to about 28.7 µM), for the others: at the top dose activity change, negative = inhibition, hits mostly inhibitors; 5.9% of 310,000 active; also: potency is read from the fitted curve at half-maximal effect; % is scaled to controls: 0 for no effect and ±100 for the full control effect
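Erythrocytes infected with P. falciparum carrying an integrated firefly luciferase reporter (2% hematocrit, 0.1% parasitemia final) were exposed to compounds in RPMI 1640 with 0.5% Albumax at 37 C, 5% CO2. Growth inhibition was scored as reduced luminescence.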
CHX counter: counter-screen for Shiga toxin inhibitors: cycloheximide protein synthesis inhibition. 12% of 300,000 active. max response, %. cell reporter, cycloheximide protein synthesis inhibition counterscreen; in the data active = max response mostly above about 13%, no sharp cut-off; inactive = mostly below about 14%; also: read at 38.3 µM for the half of the compounds with a filed dose; 0% is about no effect
Pf growth 96h: inhibits malaria parasite growth, 96 h | P. falciparum luciferase reporter growth, 96 h | Potency, µM (top dose mostly 28.7 µM), for inactives: at the top dose activity change, negative = inhibition, hits mostly inhibitors | AID 504834 | 6.9% of 320,000 active; also: potency is read from the fitted curve at half-maximal effect; % is scaled to controls: 0 for no effect and ±100 for the full control effect
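Erythrocytes infected with luciferase-expressing P. falciparum were dispensed at 2% hematocrit and 0.05% parasitemia (final), then incubated with compounds 96 hours at 37 C in 5% CO2. Luminescence after detection reagent addition reported growth.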
AMA1-RON2 inh: inhibitors of Plasmodium falciparum AMA1-RON2 interaction; AlphaScreen AMA1-biotinylated RON2 peptide binding; Potency, µM (doses to about 58.2 µM), for inactives: at the highest dose activity change, negative = inhibition, actives largely listed as inhibitors; 0.2% of 360,000 active; AID 720542;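 also: potency is read from the fitted curve at half-maximal effect; 0% = vehicle wells and -100% = peptide control; nearly all actives have a fitted effect of over 45% in size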
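AMA1 (3D7) with his tag at 25 nM final met compounds first, then biotinylated RON2 peptide at 25 nM; detection used donor plus acceptor beads, 10 µg/mL apiece, read by AlphaScreen after 30 min at room temperature.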
An asterisk follows results filed as active; ? = inconclusive; . = no result shown; ! = not active in a repeat; [ ] = another dose, or the depositor's remark. Unless noted, calls follow the shape of the dose curve; as a rule, active = well fitted curve in the direction sought with a large enough effect; inconclusive = small, poorly fitted or top-dose-only effect, or another doubt; inactive = no such curve, though single readings can be large; an effect the other way counts as inactive or inconclusive.

SMILES	HCV inh	Shiga inhibitor	Pf growth 48h	CHX counter	Pf growth 96h	AMA1-RON2 inh
CCOC(=O)C1CCN(c2c(NCCCN(CC)c3ccccc3)c(=O)c2=O)CC1	?	0	-18%	-2	?	-4%
Cc1c(C(=O)N/N=C/c2ccccc2)sc(=S)n1C	27%	-13	33%	-5	13µM*	11%
O=C(N/N=C/c1cccnc1)c1ccc2c(c1)OCCO2	10%	42*	78%	42*	46%	-2%
O=c1c2ccccc2cnn1Cc1ccc(Cl)c(Cl)c1	5%	-6	?	-6	-16%	-3%
COC1CC(=C(c2cccs2)c2cccs2)C[N+](C)(C)C1 (centres undefined)	.	.	4.8µM*	.	-7%	.
CC(NC(=O)c1ccco1)c1ccc(-n2ccnc2)cc1 (centres undefined)	-10%	.	18%	.	17%	21%
CCc1ccc(NC(=O)[C@H](C)NC(=O)C2CCN(C(=O)[C@@H](NC(=O)OC(C)(C)C)C(C)C)CC2)cc1	-12%	53	?	14*	?	0%
CN(C)CCNC(=O)C(=O)C1C(=O)Nc2ccccc21 (centres undefined)	.	-6	8%	-2	10%	.
O=C(Nc1ccc([N+](=O)[O-])cc1)N1CCCCCC1	-8%	50*	-13%	41*	?	-3%
CCCN(CCC)S(=O)(=O)c1ccc(Cl)c([N+](=O)[O-])c1	?	23	-19%	9	1%	-23%
O=C(Nc1ccc2c(c1)CCCN2C(=O)c1ccccc1)c1ccccc1Br	?	10	?	8	-7%	-6%
CC[C@]12c3[nH]c4ccccc4c3CCN1C(=O)C(CC(=O)NCc1ccco1)C[C@@H]2C(=O)N1CCN(C(=O)c2ccco2)CC1 (some centres undefined)	5%	.	.	.	.	-3%
Cc1ccc(S(=O)(=O)Nc2cc3c4c(c2)CCN4C(=O)CC3)cc1	12%	.	-28%	.	1%	-19%
Cc1cc(C)n2nc(SCC3COc4ccccc4O3)nc2n1 (centres undefined)	4%	89*	13%	51*	108%	-6%
Cc1ccc(S(=O)(=O)N2[C@H](c3cccc(Cl)c3)CC(=O)[C@@H]3CN(S(=O)(=O)c4ccccc4C)[C@H](c4ccc(Cl)cc4)C[C@@H]32)cc1	.	.	.	.	.	-4%
COc1ccc(N/C(C)=C/C(=O)c2ccccc2)cc1	10µM*	164*	191%	64*	12µM*	-12%
COc1ccc(NC(=O)COc2cccc3c2OC(C)(C)C3)cc1OC	6.3µM*	.	-27%	.	?	-5%
Cc1nonc1OCCN1CCN(c2ccc([N+](=O)[O-])cc2)CC1	?	19	?	20*	?	-12%
O=C(NCCCN1CCCC1=O)Nc1ccc(Cl)cc1	0%	.	.	.	.	14%
Cc1ccccc1OCCSCc1nc2ccccc2[nH]1	?	-4	?	6	13µM*	-14%
Cc1[nH]c2ccccc2c1/C=N\NC(=O)c1ccccc1Cl	.	.	.	.	.	9%
O=C(NCCc1ccc(Cl)cc1)c1ccc(S(=O)(=O)N2CCCC2)cc1	?	.	?	.	?	0%
COc1cccc(/C=C2\SC(=S)N(C(C)C(=O)NC3C=CS(=O)(=O)C3)C2=O)c1 (centres undefined)	-5%	12	30%	23	24%	61%
O=C(O)/C=C/C(=O)N(CC1CCCO1)C1CC(=O)N(c2c(Cl)cccc2Cl)C1=O (centres undefined)	?	23	54%	2	42%	-6%
OCCO	1%	.	.	.	.	3%
SMILES	HCV inh	Shiga inhibitor	Pf growth 48h	CHX counter	Pf growth 96h	AMA1-RON2 inh
CCOC(=O)N/N=C/c1c(F)c(F)c(F)c(F)c1F	-13%	12	-15%	-1	?	8%
Oc1cccc(/C=N/N(Cc2ccccc2)c2ccccc2)c1	?	-10	6.6µM*	-2	?	?
O=C1C(c2ccccc2)=C(N2CC2)c2ccccc21	-23%	41	5.9µM*	16	3.7µM*	28µM*
Cc1cc(C)c(C(=O)N(C)CC2CCCN(CCc3ccccc3F)C2)o1 (centres undefined)	.	-10	?	-2	-1%	7%
C#CCOCCOCCOCCNc1nc(N2CCN(C(=O)[C@H]([C@@H](C)CC)n3cc(CCCCN)nn3)CC2)nc(N2CCN(C(=O)[C@H]([C@@H](C)CC)n3cc(CCCN=C(N)N)nn3)CC2)n1	2%	.	?	.	7.4µM*	-13%
Cc1ccc(S(=O)(=O)N2CCOCC2)cc1C(=O)NCCN1C(=O)S/C(=C\c2ccccc2Cl)C1=O	13µM*	16	-14%	-3	?	-4%
COc1cccc(S(=O)(=O)N(C)C[C@H]2OCc3cnnn3CCCC(=O)N([C@H](C)CO)C[C@H]2C)c1	.	.	.	.	.	-10%
CCN(CC)C(=O)N[C@H]1C[C@@H]2c3cccc4[nH]cc(c34)C[C@H]2N(C)C1	0%[8.37 µM]	-10	?	-3	0.93µM*	?
O=C(CCCc1ccccc1)N=C1SC2CS(=O)(=O)CC2N1c1ccccc1F (centres undefined)	17%	-5	3%	-1	22%	-8%
CS(=O)(=O)c1ccccc1-c1nc(-c2ccc([N+](=O)[O-])cc2)no1	-7%	14	?	5	15%	-10%
CC1CCN(c2ccc(C=O)o2)CC1	8%	27	-26%	10	0.23µM*	-11%
CCOC(CCNC(=O)c1cn(CC(C)C)c(=O)c2c1c1ccccc1n2C)OCC	14%	13	-17%	-1	0.52µM*	18%
COC(=O)c1c(NC(=O)c2ccco2)sc2c1CCC2	?	12	18%	3	.	10%
Cc1ccc(S(=O)(=O)N2C[C@H]3[C@H]4C(=O)N(Cc5ccccc5)C(=O)[C@H]4CC(=O)[C@H]3[C@@H]2c2ccccc2)cc1	.	.	.	.	.	23%
Oc1ccccc1N1CCN(c2ccc3ccccc3n2)CC1	?	102*	-45%	42*	-68%	-18%
CCCn1c(N2CCN(Cc3cccc(C)c3)CC2)nc2c1c(=O)[nH]c(=O)n2C	-20%	-7	.	-3	1.9µM*	16%
Cc1cc(O)cc(O)c1-c1onc(C(F)(F)F)c1-c1cscn1	?	-13	3%	-3	56%	-2%
CC1CN(CC(=O)Nc2cccc(C(=O)Nc3cccc(C(F)(F)F)c3)c2)CC(C)O1 (centres undefined)	?	-4	.	-3	0.15µM*	-7%
COc1ccc(C(CC(=O)c2ccc(O)cc2)S(=O)(=O)c2ccc(C)cc2)cc1 (centres undefined)	12%	66*	36%	42*	-47%	-32%
CSC1=NC(C)(C)C=C(/C=C/c2ccc(Cl)cc2Cl)N1	?	33	?	15	12µM*	-4%
O=C(Cc1ccc(Cl)cc1)Nc1ccc(N2CCN(C(=O)c3ccco3)CC2)c(Cl)c1	?	13	12µM*	9	-10%	-21%
COc1ccccc1NC(=O)Nc1cccnc1	-8%	30	6%	12	28%	-17%
CN1CCc2cccc3c2[C@H]1Cc1ccc(O)c(O)c1-3	?	-14	2.9µM*	-3	2.3µM*!	10µM*
O=C(Nc1cccc(-c2cn3ccccc3n2)c1)c1cccc(Cl)c1	11µM*	-10	?	10	?	-11%
CCOC(=O)Cc1ccc(NC(=O)c2ccccc2Br)cc1	-3%	37	33%	19*	35%	-1%
O=C(NCc1ccccc1F)c1ccc2ccccc2n1	0%	13	22%	9	33%	26%
